Source: PubChem BioAssay (National Center for Advancing Translational Sciences (NCATS))
AmpC inh no detg – AmpC beta-lactamase inhibition without detergent | P00811 | AmpC nitrocefin hydrolysis, absorbance 480 nm, 0.0001% Triton | Potency, µM (titrated, usually from 57.1 µM), most hits filed as inhibitors | 0.52% of 330,000 active | AID 485341; also: nearly all actives have a fitted effect of over 20% in size
Target sequence (P00811 whole entry, looked up): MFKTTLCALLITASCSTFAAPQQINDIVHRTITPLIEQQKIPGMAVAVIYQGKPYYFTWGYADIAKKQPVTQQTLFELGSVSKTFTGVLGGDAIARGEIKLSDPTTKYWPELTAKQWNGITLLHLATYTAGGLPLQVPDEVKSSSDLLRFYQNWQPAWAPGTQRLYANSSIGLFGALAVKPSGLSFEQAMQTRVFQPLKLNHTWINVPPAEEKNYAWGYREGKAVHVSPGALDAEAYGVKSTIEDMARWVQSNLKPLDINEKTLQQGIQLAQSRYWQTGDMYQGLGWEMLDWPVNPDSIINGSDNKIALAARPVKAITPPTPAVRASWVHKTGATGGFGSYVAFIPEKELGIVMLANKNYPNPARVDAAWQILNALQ
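20 mM phosphate pH 7.0 + 0.01% (detergent screen) or 0.0001% Triton X-100; 5.3 nM AmpC reagent; cpd preinc 15 min RT; nitrocefin (800 uM stock) to start; A480 q20 s × 4 min; Activity was normalised to no-enzyme and no-compound control wells.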
AmpC inh detg – blocks E. coli AmpC beta-lactamase in detergent assay. P00811. Potency, µM (top dose mostly 114 µM), most hits filed as inhibitors. AmpC hydrolysis of nitrocefin, absorbance 480 nm, 0.01% Triton. 0.041% of 370,000 active; also: nearly all actives have a fitted effect of over 25% in size
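20 mM phosphate pH 7.0 + 0.01% (detergent screen) or 0.0001% Triton X-100; 5.3 nM AmpC reagent; cpd preinc 15 min RT; nitrocefin (800 uM stock) to start; A480 q20 s × 4 min; Activity was normalised to no-enzyme and no-compound control wells.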
Sm TGR inh – S. mansoni TGR enzyme inhibition; purified TGR, DTNB reduction, TNB absorbance 405 nm; Potency, µM (doses to about 114 µM), most hits filed as inhibitors; 3% of 360,000 active; AID 485364; also: nearly all actives have a fitted effect of over 60% in size
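TGR 20 nM + NADPH 100 uM (dispensed conc.), cpd preinc 15 min RT; start with NADPH (500 uM addition) then DTNB (15 mM addition). Kinetic TNB absorbance, 405 nm filter. Four-parameter Hill fit across titration.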
Each line names hits and unclear results; the compound was inactive in the other large screens. Compounds with a hit are over-represented: about 3.3% of the library has one in this group of screens. Calls follow the shape of the dose curve; as a rule, active = well fitted curve in the direction sought with a large enough effect; inconclusive = small, poorly fitted or top-dose-only effect, or another doubt; inactive = no such curve, though single readings can be large; an effect the other way counts as inactive or inconclusive.

CCOc1cc(NC(=S)NCCCN2CCOCC2)c(OCC)cc1NC(=O)c1ccco1	Sm TGR inh 35µM
CCc1ccc(C(=O)Nc2cc(C)ccc2F)s1	none
Cn1c(=O)c(=O)n(C)c2cc([N+](=O)[O-])c([N+](=O)[O-])cc21	AmpC inh detg inconclusive, Sm TGR inh 20µM
CC1(C)OC(=O)C(=Cc2ccc(-c3ccc(Cl)c(C(=O)O)c3)o2)C(=O)O1	AmpC inh detg inconclusive
CN1C(=O)CC(N2CCN(C(=O)CN3CCCC3)CC2)C1=O (configuration not stated)	none
COCCn1c(C)cc(O)c(C(c2ccccc2OC)N2CCN(c3ccccc3)CC2)c1=O (configuration not stated)	Sm TGR inh 3.55µM (no result: AmpC inh no detg)
O=C1CC(c2ccccc2)CC(O)=C1C=NCCN1CCNCC1 (configuration not stated)	AmpC inh detg inconclusive
Cc1csc(CNc2ncnc3ccc(-c4ccco4)cc23)c1	none
C=CCOC(=O)c1cc(-c2ccc(/C=C3\C(=O)NC(=O)C(C#N)=C3C)o2)ccc1Cl	AmpC inh no detg inconclusive, Sm TGR inh 7.94µM
CC(/C=N/n1c(-c2ccccc2)n[nH]c1=S)=C\c1ccco1	Sm TGR inh inconclusive
Cc1ccc(C(=O)N/C(=C\c2ccc(-c3ccccc3[N+](=O)[O-])o2)C(=O)NCCCN2CCOCC2)cc1	Sm TGR inh 35µM
C/C(CCc1oc2ccc(Br)cc2c1-c1ccc(C)o1)=N/O	Sm TGR inh 39.8µM
CCOC(=O)CSC1=NC(=O)/C(=C/c2ccc(Br)cc2)S1	Sm TGR inh 3.16µM
Cc1ccc(C(=O)Nc2ccccc2-c2ccccc2)o1	none
CCN(CC(=O)Nc1ccc(N2CCOCC2)cc1)C(=O)Cc1ccccc1	none
N#Cc1ccc(NC(=O)COCc2cc(-c3ccco3)on2)cc1	none (no result: AmpC inh no detg)
COc1cc(SC)ccc1C(=O)N1CCN(S(=O)(=O)/C=C/c2ccccc2)CC1	Sm TGR inh 40µM
COc1ccc(CN2CCNC(=O)C2CC(=O)N(C)Cc2nonc2C)c(F)c1 (configuration not stated)	Sm TGR inh inconclusive
Cc1cccc(Nc2nnc(-c3ccc(N4CCOCC4)c([N+](=O)[O-])c3)c3ccccc23)c1	none
CC(=O)CCc1oc2ccc(C)cc2c1-c1ccccc1	none
CCCCCCn1c(SCCCC)nc2c1c(=O)[nH]c(=O)n2C	none
COc1ccc(C(=O)C2CCN(CC(=O)Nc3ccc(C)cc3)CC2)cc1	none
O=[N+]([O-])c1ccccc1S(=O)(=O)Nc1cccnc1	none
COc1ccccc1[As](=O)(O)CC(O)COc1ccc(Cl)cc1Cl (configuration not stated)	AmpC inh detg inconclusive, Sm TGR inh 40µM
O=C1CC(c2ccccc2)CC(O)=C1C=NCCN1CCN(C(=O)Cc2ccccc2)CC1 (configuration not stated)	none
Cc1[nH]c2ccccc2c1C(c1ccncc1)N1CCN(c2ccc(F)cc2)CC1 (configuration not stated)	AmpC inh no detg inconclusive, Sm TGR inh 8.91µM
CCOc1cc(C(=O)Nc2cc3c(cc2N2CCCC2)n(C)c(=O)n3C)cc(OCC)c1OCC	none
Cc1ccc(NC(=S)Nc2ccc3cn[nH]c3c2)cc1	none
Cc1ccc(-c2nc3ncccn3c2Nc2ccc3c(c2)OCO3)o1	Sm TGR inh inconclusive
COC(=O)c1cc(NC(=O)c2ccccc2)c(=O)oc1C	none
O=C(Nc1ccc(F)c([N+](=O)[O-])c1)c1ccc2c(c1)C(=O)OC2=O	none
Cc1ccc(Nc2c(-c3ccc(C)o3)nc3ncccn23)cc1	Sm TGR inh 20µM
COCCCNC(=O)c1ccc(N(C)S(=O)(=O)c2ccc(OC)cc2)cc1	none
CC(=O)NC(c1ccco1)c1cc(Cl)c2ccccc2c1O (configuration not stated)	Sm TGR inh 63µM
CCOC(=O)N1CCN(C2CC(=O)N(c3ccc(Cl)c(Cl)c3)C2=O)CC1 (configuration not stated)	Sm TGR inh 20µM
CC(=O)c1cccc(NC(=S)NC(=O)C(C)C)c1	none
O=C(NC(=S)Nc1ccc2cn[nH]c2c1)c1ccccc1	Sm TGR inh 14.1µM
Cc1ccccc1-c1nc(C#N)c(N2CCCCC2)o1	none
CC(C)c1ccc(S(=O)(=O)/N=C2/C=CC(=O)c3ccccc32)cc1	AmpC inh no detg 28.2µM, Sm TGR inh 8.91µM
COc1ccc(NC(=O)CN(C)C(=O)CCCNC(=O)c2ccc(Cl)cc2)cc1	none
COc1ccc(CN(C(=O)c2snc(C(N)=O)c2N)C(CC(C)C)C(=O)NC2CCCCC2)cc1 (configuration not stated)	none
CS(=O)c1ccccc1COC(=O)Nc1ccc(Cl)cc1 (configuration not stated)	AmpC inh no detg 6.3µM
COC(=O)C(O)(c1ccc(NC(=O)Oc2ccccc2)cc1)C(F)(F)F (configuration not stated)	none
CCOC(=O)CC(=O)CSc1nc2c(c(-c3cccs3)c1C#N)CCC2	none
CCCC1Cc2nc(Cl)c(C#N)cc2CO1 (configuration not stated)	Sm TGR inh 40µM
Cc1ccc(C(=O)N/C(=C\c2cn(C)c3ccccc23)C(=O)NCCCN2CCOCC2)cc1	none
CCC(C)(C)n1nnnc1C(c1cc2cccc(C)c2[nH]c1=O)N1CCCC1 (configuration not stated)	Sm TGR inh 10µM
Cc1ccc(C)c(N2CCN(C(=O)CCCCCn3c(=O)[nH]c4ccccc4c3=O)CC2)c1	none (no result: AmpC inh no detg)
COc1ccc(N2CCOCC2)c(NC(=O)c2cc3ccccc3o2)c1	none
CC(C)(C)n1nnnc1C(c1ccncc1)N1CCN(c2ccc(O)cc2)CC1 (configuration not stated)	none
Cc1cccc(-c2n[nH]c(=S)n2/N=C/C=C/c2ccco2)c1	Sm TGR inh 11µM
O=S(=O)(c1ccccc1)n1c(C(O)c2ccccn2)cc2ccccc21 (configuration not stated)	none
O=[N+]([O-])c1ccc(-[n+]2ccc3ccccc3c2)c([N+](=O)[O-])c1	Sm TGR inh 1.8µM
Cc1cc(NC(=O)C(C)SCC(=O)Nc2ccccc2N2CCCC2)no1 (configuration not stated)	none
CCOc1cccc(CC(=O)N2CCc3c([nH]c4ccccc34)C2c2ccc(C)cc2)c1OCC (configuration not stated)	none (no result: AmpC inh no detg)
Cc1nc([N+](=O)[O-])c(Br)n1Cc1ccc(Cl)c(Cl)c1	none
COc1cc(C(=O)NCC(c2ccco2)S(=O)(=O)c2ccccc2)cc(OC)c1OC (configuration not stated)	none (no result: AmpC inh no detg)
O=C(Cc1ccccc1[N+](=O)[O-])OCC(=O)c1c[nH]c2ccccc12	AmpC inh no detg 10µM
COC/C=C/C1=CC2=CC(=O)C(C)(OC(=O)c3cnc4ccccc4n3)C(=O)C2=CN1CCCOC(C)C (configuration not stated)	Sm TGR inh inconclusive
C=CCOC(=O)C(C#N)c1nc2ccccc2nc1N1CCN(c2ccccc2OC)CC1 (configuration not stated)	none
